Experimental data published in PubChem BioAssay.
Calls of active or inactive are those of the source. Unless noted, the rule behind the calls is not given here.

How the values were obtained:
[1] = tested on: XIP peptide (Xip251-270) binding; assay: XIP fragment 251-270 binding compounds – biochemical, small-molecule microarray, fluorescence 635/667 nm, 0.1 µg/mL protein, primary screen (AID 1182); conditions: fluorescent protein binding, 635 nm, higher = more signal, called active from +8 up or from −8 down
XIP peptide (Xip251-270) = assay: compounds binding XIP fragment 251-270 – biochemical, small-molecule microarray, fluorescence 635/667 nm, 0.5 µg/mL protein, primary screen (AID 1183); conditions: fluorescence 635 nm, higher = more signal
[2] = blood-stage malaria parasite viability loss – strain 3D7, DAPI fluorescence, 100 nL, primary screen (AID 1184);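 note: parasites grown inside human red blood cells in medium with human serum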; conditions: P. falciparum 3D7 growth, 3 d, higher = more signal
[3] = target: Homeobox protein Hox-A13 (Mus musculus) (UniProt Q62424); assay: disruptors of Hoxa13 oligonucleotide interaction – biochemical, fluorescence polarization, labeled oligonucleotide, primary screen (AID 1185); conditions: Hoxa13:DNA binding, 15 min, higher = more signal, called active from +8 up or from −8 down
Homeobox protein Hox-A13 (Mus musculus), sequence (Q62424 whole entry, looked up): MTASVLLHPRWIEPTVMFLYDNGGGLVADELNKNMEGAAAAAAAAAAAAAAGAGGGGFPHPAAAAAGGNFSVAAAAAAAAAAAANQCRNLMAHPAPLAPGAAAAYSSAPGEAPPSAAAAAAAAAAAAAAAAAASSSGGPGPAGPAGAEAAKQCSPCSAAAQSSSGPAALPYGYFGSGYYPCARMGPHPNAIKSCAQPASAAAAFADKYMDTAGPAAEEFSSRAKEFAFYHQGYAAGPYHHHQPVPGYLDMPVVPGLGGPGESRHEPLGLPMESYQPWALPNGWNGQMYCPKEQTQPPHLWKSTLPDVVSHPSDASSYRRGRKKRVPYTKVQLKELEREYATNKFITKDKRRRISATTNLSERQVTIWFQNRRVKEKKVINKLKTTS

[4] = blockers of DNA damage checkpoint Chk1 activation – imaging, HeLa, hydroxyurea, phospho-Chk1 antibody, percent positive cells, primary screen (AID 1186); conditions: hydroxyurea-induced phospho-Chk1 immunofluorescence imaging, higher = more signal
[5] = blockers of DNA damage checkpoint Chk1 activation – imaging, HeLa, hydroxyurea, phospho-Chk1 nuclear intensity, primary screen (AID 1187); conditions: hydroxyurea-induced phospho-Chk1 immunofluorescence imaging, higher = more signal

Row | Compound | composite z-score [1] | composite z-score (XIP peptide (Xip251-270)) | z-score [2] | z-score [3] | z-score [4] | z-score [5]
1 | CC(C)C(CO)N1C(=O)[C@@H]2[C@H]3C(=O)OCC=C[C@H]3OC23C=CCN(c2ccc(Cl)cc2)C(=O)[C@@H]13 (stereo partly specified) | 0.331 (inactive) | -0.202 | -0.485 | -3.03 (inactive) | -0.438 (inactive) | -0.468 (inactive)
2 | Cc1ccc(C(C)CC(O)C2C=CC3C(=O)N(c4ccccc4)C(=O)C3N2Nc2ccccc2)o1 (stereo unspecified) | 0.0436 (inactive) | 0.518 | -0.54 | -1.12 (inactive) | -0.179 (inactive) | -0.508 (inactive)
3 | O=C1NC(=O)C2C1C=CC(C(O)c1ccco1)N2Nc1ccc(Cl)cc1Cl (stereo unspecified) | -0.101 (inactive) | 0.634 | -0.461 | -5.4 (inactive) | 0.54 (inactive) | 0.408 (inactive)
4 | O=C1O[C@@H](c2ccccc2)[C@@H](c2ccccc2)N2[C@@H](c3ccc(O)cc3)[C@]3(C(=O)Nc4ccc(C#CCCO)cc43)[C@@H](C(=O)N3CCN(c4ncccn4)CC3)[C@H]12 | 0.678 (inactive) | 0.731 | -2.11 | -2.41 (inactive) | -0.193 (inactive) | 0.058 (inactive)
5 | O[C@@H](Cc1ccccc1)[C@@H](/C=C/C1CC1)N(CC#Cc1ccccc1)Cc1ccccc1Br | -0.112 (inactive) | 0.13 | -2.81 | -0.167 (inactive) | -0.36 (inactive) | -0.214 (inactive)
6 | Cc1ccccc1C(O)C1C=CC2C(=O)NC(=O)C2N1Nc1ccccn1 (stereo unspecified) | 0.132 (inactive) | 0.11 | -0.461 | -1.11 (inactive) | -0.0651 (inactive) | -0.681 (inactive)
7 | C=C[C@@H](CO)N(Cc1ccc(OC)cc1)S(=O)(=O)c1ccc(Br)cc1 | -0.798 (inactive) | -0.315 | -0.0153 | -3.98 (inactive) | -0.289 (inactive) | -0.157 (inactive)
8 | CCOC(=O)C[C@H]1[C@H](OC(=O)c2ccc(C(=O)c3ccccc3)cc2)[C@@H](NC(=O)C2CCCCC2)c2cc(OCCCO)ccc2N1C(=O)c1ccc2ccccc2n1 | -0.482 (inactive) | 0.368 | -1.69 | -0.814 (inactive) | -0.739 (inactive) | -0.573 (inactive)
9 | COc1cc(OC)c(C(O)C2C=CC3C(=O)N(Cc4ccccc4)C(=O)C3N2n2cnnc2)cc1Br (stereo unspecified) | 0.236 (inactive) | 0.0481 | -0.976 | 0.767 (inactive) | 0.0176 (inactive) | 0.301 (inactive)
10 | CCCC=C(CCC)[C@@H](NP(=O)(c1ccccc1)c1ccccc1)c1ccc(-c2ccccc2)cc1 | 0.356 (inactive) | 0.42 | 0.0851 | -1.13 (inactive) | 0.175 (inactive) | -0.0233 (inactive)
11 | C=CCN1C(=O)[C@]2(CCS(=O)(=O)c3ccccc3)N=C(c3ccc(OCCCO)cc3)O[C@@H]2c2ccccc21 | 0.0088 (inactive) | 0.804 | -2.33 | -2.55 (inactive) | -0.419 (inactive) | -0.216 (inactive)
12 | CCCC#C[Si](O[C@H](CC)c1cn([C@H](C)c2ccccc2)nn1)(C(C)C)C(C)C | 0.062 (inactive) | 0.78 | -0.285 | -0.652 (inactive) | -0.673 (inactive) | -0.399 (inactive)
13 | CC1CC/C=C\[C@H]2OC34C=CCN(Cc5ccccc5)C(=O)[C@H]3N(C(CO)C(C)C)C(=O)[C@@H]4C2C(=O)O1 (stereo partly specified) | 0.0855 (inactive) | -0.555 | 0.597 | -5.14 (inactive) | -0.0785 (inactive) | -0.204 (inactive)
14 | CCOC(=O)C[C@H]1[C@H](OC(=O)c2ccccc2-c2ccccc2)[C@@H](NC(=O)c2ccc3ccccc3c2)c2cc(OCCCO)ccc2N1C(=O)c1ccccc1 | -0.323 (inactive) | 0.306 | -1.72 | -2.39 (inactive) | 0.185 (inactive) | 0.361 (inactive)
15 | CCCCN1CC=CC23O[C@@H]4/C=C\CCC(C)OC(=O)C4[C@H]2C(=O)N(CCCO)[C@@H]3C1=O (stereo partly specified) | -0.571 (inactive) | 0.214 | 0.544 | -3.97 (inactive) | 0.331 (inactive) | -0.112 (inactive)
16 | CCCC[C@@H](O)C1=C(COc2ccccc2)C[C@H]2C(=O)N(Cc3ccccc3)C(=O)[C@H]2[C@H]1CO | -0.243 (inactive) | 0.374 | 0.131 | -7.37 (inactive) | -0.782 (inactive) | -0.513 (inactive)
17 | COC(=O)C1=CC(CCCO)=CC(c2ccc(CN3CCCC3)cc2)N(Cc2cccc(OC(F)(F)F)c2)C=C1C(=O)OC (stereo unspecified) | 1.68 (inactive) | 0.677 | -2.09 | -5.07 (inactive) | -0.268 (inactive) | -0.184 (inactive)
18 | CS(=O)(=O)CCOC(=O)C1=CC(CCCO)=CC(c2ccc(CN3CCCC3)cc2)N(Cc2sc3ccccc3c2Cl)C=C1C(=O)OCCS(C)(=O)=O (stereo unspecified) | 0.814 (inactive) | 0.746 | -3.03 | 1.07 (inactive) | 0.316 (inactive) | 0.969 (inactive)
19 | COC(=O)[C@@]1(Cc2ccc(OC)cc2)[C@H]2c3cc(C(=O)N4CCCC4)n(CCO)c3C[C@H]2CN1C(=O)c1ccccc1 | 0.675 (inactive) | 0.643 | -1.72 | -5.06 (inactive) | 1.33 (inactive) | 0.404 (inactive)
20 | CC(C)[Si]1(C(C)C)OCc2cc(-c3ccc(-c4ccc(Cl)c(Cl)c4)o3)nc(-c3ccccc3)c21 | -0.325 (inactive) | 0.716 | 0.138 | -2.02 (inactive) | -0.611 (inactive) | -0.577 (inactive)
21 | O=C(NCc1ccc(F)cc1)[C@H]1C[C@H]2C(=O)NCC(=O)N2[C@H]1c1ccc(O)cc1 | 0.981 (inactive) | 0.842 | -0.16 | -1.87 (inactive) | -0.339 (inactive) | -0.45 (inactive)
